# Bioassay records: PubChem BioAssay, National Center for Advancing Translational Sciences (NCATS)
# KDM4E inh – JMJD2E (human) inhibition; Potency, µM (titrated, usually from 57.1 µM), without a hit: at the highest dose activity change, negative = inhibition, most hits filed as inhibitors; JMJD2E catalytic domain, FDH-coupled NADH fluorescence (FDH is formaldehyde dehydrogenase); AID 2147; 230,000 compounds, 1.6% hits; B2RXH2; active = well fitted inhibition curve with a large enough effect, not every such curve was filed as active; inconclusive = small, poorly fitted or top-dose-only effect, or another doubt; inactive = no such curve, though single readings can be large or run the other way;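 also: 0% = wells with enzyme and -100% = buffer wells without enzyme; nearly all actives have a fitted effect of over 50% in size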
# Target sequence (B2RXH2 1-337 limits assumed): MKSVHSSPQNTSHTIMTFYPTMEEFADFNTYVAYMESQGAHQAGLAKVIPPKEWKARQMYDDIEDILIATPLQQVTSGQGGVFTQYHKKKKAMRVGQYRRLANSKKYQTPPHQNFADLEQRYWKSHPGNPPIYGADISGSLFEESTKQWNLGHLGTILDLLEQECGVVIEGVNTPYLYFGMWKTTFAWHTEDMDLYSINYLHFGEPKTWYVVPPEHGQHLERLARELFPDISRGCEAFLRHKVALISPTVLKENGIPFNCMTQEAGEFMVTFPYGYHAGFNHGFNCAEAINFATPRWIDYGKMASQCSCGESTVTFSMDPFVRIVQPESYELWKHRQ
# RECQ1 helicase – blocks DNA unwinding by human RECQ1. RECQ1 DNA unwinding, red fluorescence kinetic read. Potency, µM (top dose mostly 57.3 µM), for inactives: at the top dose activity, negative = inhibition, most hits filed as inhibitors. 240,000 compounds, 0.54% hits. AID 2549;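 also: plate controls were vehicle for no effect and no enzyme for full effect; nearly all actives have a fitted effect of over 30% in size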
#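 RECQ1T1 50 nM; forked duplex (20 bp + 30-nt ss tails) 200 nM, ATP 2 mM final; pH 8.0, 2 mM MgCl2, 2.5 ug/ml poly(dI-dC); 15 min compound preincubation; discontinuous kinetic read over 2 h at RT.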
# APEX1 inh – blocks human APE1 abasic DNA cleavage. 350,000 compounds, 0.35% hits. Potency, µM (highest dose often 65.8 µM), without a hit: at the highest dose activity change, negative = inhibition, most hits filed as inhibitors. recombinant APE1, TAMRA/BHQ-2 abasic DNA cleavage fluorescence;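 also: plate controls were vehicle for no effect and reference inhibitor for full effect; nearly all actives have a fitted effect of over 55% in size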
# Target sequence (P27695 whole entry, looked up): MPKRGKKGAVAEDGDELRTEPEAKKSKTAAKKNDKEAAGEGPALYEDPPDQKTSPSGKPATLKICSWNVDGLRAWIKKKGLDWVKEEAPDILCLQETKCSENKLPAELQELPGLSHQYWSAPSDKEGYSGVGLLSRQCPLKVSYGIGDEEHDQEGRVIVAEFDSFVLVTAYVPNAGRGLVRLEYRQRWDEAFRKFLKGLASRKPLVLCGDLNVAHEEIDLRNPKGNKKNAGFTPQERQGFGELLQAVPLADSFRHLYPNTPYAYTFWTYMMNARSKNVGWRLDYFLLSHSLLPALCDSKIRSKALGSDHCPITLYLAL
#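 Enzyme (0.75 nM final) and test compound are incubated 15 min at room temperature before adding 50 nM quenched THF abasic-site duplex. Cleavage dequenches TAMRA, followed at 525/598 nm over three reads one minute apart.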
# L3MBTL1 block – L3MBTL1 (human) inhibition. Q9Y468. AlphaScreen L3MBTL1–H3K9me1 peptide binding. Potency, µM (series often up to 57.1 µM), for inactives: top-dose activity, negative = inhibition, usual class: inhibitors. 230,000 compounds, 0.66% hits. AID 485360; also: nearly all actives have a fitted effect of over 60% in size
#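 AlphaScreen proximity signal between nickel-chelate acceptor and streptavidin donor beads (final 10 ug/mL) reports binding of 50 nM L3MBTL1 to 75 nM biotin-H3 K9me1 peptide; complex incubated with compounds 30 min at room temperature; cefsulodin titration as control.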
# BLM inh – blocks DNA unwinding by human BLM helicase. AID 2528. Potency, µM (series often up to 56.1 µM), for inactives: at the highest dose activity change, negative = inhibition, usual class: inhibitors. 350,000 compounds, 0.2% hits. recombinant BLM DNA unwinding, fluorescence dequenching;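 also: plate controls were vehicle for no effect and no enzyme for full effect; nearly all actives have a fitted effect of over 35% in size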
# TDP1 block – inhibitors of human tyrosyl-DNA phosphodiesterase TDP1; Potency, µM (doses to about 130 µM), inactives show top-dose activity change, negative = inhibition, most hits filed as inhibitors; AID 485290; Q9NUW8; 350,000 compounds, 0.28% hits; recombinant TDP1, AlphaScreen DNA substrate cleavage; also: nearly all actives have a fitted effect of over 40% in size
#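 E. coli-derived human Tdp1, 1 nM final. Cpd preinc 15 min RT; substrate 15 nM final, 5 min RT; AS bead mix 10 ug/ml final, 10 min RT. Signal loss = tyrosine-FITC cleavage. No-enzyme wells = max signal.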
# Starred values were filed as active, the others as inactive; i = inactive; ? = inconclusive; nt = no result given; ! = not confirmed by another sample; [ ] = remark or other dose. The entries come from a sample that favours hits as a whole. Unless noted, calls follow the shape of the dose curve; as a rule, active = well fitted curve in the direction sought with a large enough effect; inconclusive = small, poorly fitted or top-dose-only effect, or another doubt; inactive = no such curve, though single readings can be large; an effect the other way counts as inactive or inconclusive. Unless noted, % is scaled to controls: 0 for no effect and ±100 for the full control effect; potency is read from the fitted curve at half-maximal effect.
SMILES,KDM4E inh,RECQ1 helicase,APEX1 inh,L3MBTL1 block,BLM inh,TDP1 block
C=C(C)C(=O)Nc1cccc(C2=NOC3(C2)C[C@@H](C(N)=O)N(C(=O)c2ccc(Cl)cc2)C3)c1 (stereo not given in full),-19%,13µM*,?,nt,-19%,13µM*
O=C(CCNS(=O)(=O)c1ccc2c(c1)CCCC(=O)N2)Nc1cccc(Cl)c1,nt,nt,nt,nt,1%,6%
CC1=C(C(=O)O)N2C(=O)[C@@H](NC(=O)C(N)C3=CCC=CC3)[C@H]2SC1 (stereo not given in full),22µM*,i,-7%,nt,nt,9%[56.1 µM]
Cc1cc(N/N=C/c2c(O)ccc3ccccc23)nc(-c2ccccc2O)n1,14µM*,-6%,-8%,-5%,-1%,5%
Cc1ccc(CCNS(=O)(=O)c2ccc3c(c2)C(C(C)C)C(=O)N3)cc1 (stereo not given),nt,nt,nt,nt,0%,3%
CC1=C(C#N)C(=O)N(C2CCS(=O)(=O)C2)C(=O)/C1=C\c1ccco1 (stereo not given),?,3.2µM*,1.6µM*,nt,7.1µM*,nt
C/C=C\C1=C(CO)C(=O)[C@@H]2OC2C1=O (stereo not given in full),nt,3.5µM*,1.6µM*,nt,-5%[12.4 µM],?
CCOc1ccc2nc(N3C(=O)/C(=C/c4ccc(Cl)cc4)NC3=S)sc2c1,38%,-11%,2%,-6%,28µM*,7%
CCSC1=N/C(=C\c2ccc(C(=O)O)cc2)C(=O)S1,-14%,-12%,1%,-8%,3%,-14%
CCn1c(=O)[nH]c2ccccc21,5%,-5%,-9%,nt,2%,12%[56.1 µM]
COc1cccc(NC(=O)Cn2c(=O)n(Cc3ccco3)c(=O)c3cc(OC)c(OC)cc32)c1,nt,nt,nt,nt,-5%,2%
COc1cc(C2CC(=O)Nc3cc4c(cc32)OCO4)cc(OC)c1O (stereo not given),nt,nt,nt,nt,-1%,-6%[12.3 µM]
COc1ccc2cc(CNc3ccc(C)cc3)c(=O)n(CC(=O)Nc3ccc(OC)c(Cl)c3)c2c1,nt,nt,nt,nt,-4%,11%
CC1(C)Oc2ccc3ccc(=O)oc3c2C(N2CCCCC2)C1O (stereo not given),?,-5%,-1%,nt,-3%,2%
CC1=NN(c2ccccc2)C(=O)C1N=Nc1ccc(N)cc1 (stereo not given),14µM*,-14%,11%,25µM*,-6%,13%
Cn1cccc1C(=O)Nc1nc(-c2ccccn2)cs1,?,i,0%,32µM*,-7%,-3%
CCCCCCCCC#CCC#CCC#CCCCC(=O)O,0%,20µM*!,?,nt,5%,?
CCOC(=O)c1ccccc1NC(=O)COC(=O)CC1CCCCC1,nt,nt,5%,nt,-9%,50µM*
COc1cccc(/C=N/NC(=O)CC2C(=O)NN=C2C)c1O (stereo not given),8.9µM*,-8%,2%,nt,-2%,5%
Cc1cc(C(C)C)n2c(nc3ccccc32)c1C#N,?,-6%,-1%,6%,-1%,5%
COC(=O)C1=C(O)/C(=C\c2ccc(CNC(=O)C(=O)Nc3ccc(C)cc3)o2)N=C1C,-2%,-3%,-10%,7.9µM*,0%,0%
COc1ccc(N2CCN(CC(=O)Nc3cc(C)on3)CC2)cc1,25µM*,-3%,25%,0%,-4%,-10%
Cc1[nH]n(-c2ccccc2)c(=S)c1C=Nc1cccc([N+](=O)[O-])c1,5.6µM*,i,-3%,1%,0%,6%
COCCCNC(=O)C(C#N)c1nc2ccccc2nc1N1CCN(Cc2ccccc2)CC1 (stereo not given),?,-4%,4%,-3%,-3%,-2%
Cc1ccc(CNc2nc3ccccc3c3nc(-c4cccc(C)c4)nn23)cc1,nt,nt,nt,nt,-8%,-5%
SMILES,KDM4E inh,RECQ1 helicase,APEX1 inh,L3MBTL1 block,BLM inh,TDP1 block
O=C(N/N=C/c1ccc(OC(=O)c2ccc([N+](=O)[O-])cc2)cc1)c1cccnc1,nt,nt,44%,nt,-2%,0%
c1ccc2oc(-c3[nH]ncc3CN3CCC(N4CCSCC4)CC3)cc2c1,-4%,i,3%,?,7%,-2%
O=C(NCc1ccccc1)c1ccc2c(c1)sc1nc(-c3ccc(F)cc3)cn12,nt,nt,nt,nt,-1%,-1%
Cc1c(P(=S)(c2ccccc2)c2ccccc2)[n+]2ccccc2n1Cc1ccccc1,nt,nt,nt,nt,nt,1%
CC(=O)Nc1ccc(Nc2c(CCC(C)C)c(C)c(C#N)c3nc4ccccc4n23)cc1,nt,nt,nt,nt,-6%,nt
O=C1C(Cl)=C(Nc2ccccc2)C(=O)c2ccccc21,0%,-1%,-6%,-12%,-14%,1%
Oc1ccc(/C=N/Nc2ncc(Br)cn2)c(O)c1,11µM*,-1%,-2%,?,-2%,11%
Cc1nc(N2CCCC2)c2c(C(=O)Nc3cccc(C)c3C)c(C)oc2n1,nt,nt,nt,nt,-1%,-2%
CCOc1cccc(C(=O)c2ccc(O)c(O)c2O)c1,10µM*,?,?,nt,-16%,4%
COc1cccc(/C=N/NC(=O)C(=O)NCc2ccco2)c1O,13µM*,-15%,4%,?,-2%,9%
Cc1nnc(N/N=C\c2ccc(-c3cccc(C(=O)O)c3)o2)n1N,?,0%,?,?,0%,50µM*
COc1ccc(N=c2ssnc2Cl)cc1,20µM*,i,0%,-1%,3%,8%
CCSc1ncc(Cl)c(C(=O)N(Cc2ccccc2Cl)C2CCS(=O)(=O)C2)n1 (stereo not given),nt,nt,nt,nt,-2%,9%
CC(=O)Nc1cc(NC(C)=O)cc(C(=O)N2CCCC3CCCCC32)c1 (stereo not given),nt,nt,17µM*,nt,-22%,nt
Cc1cc2c(nc1C)CCCN2C[C@H](O)CN1CCCc2nc(-c3ccc(Br)cc3)ccc21,nt,12%[11.5 µM],39%[12.4 µM],nt,5%[12.4 µM],12%[21 µM]
O=c1nc2s/c(=C\c3ccc(-c4ccccc4[N+](=O)[O-])o3)c(=O)n2nc1-c1ccccc1,8%,-10%,12%,2.2µM*,?,-3%
O=C(CSc1nc2nn(-c3ccccc3)c(=O)c-2c2n1CCCCC2)c1ccc(O)c(O)c1,nt,nt,?,8.9µM*,nt,-7%
Cc1ccc(N(C)C(CNS(=O)(=O)c2ccccc2)c2ccccc2)cc1 (stereo not given),nt,nt,nt,nt,-10%,8%
CC1=C(C(=O)OC(C)C)C(c2cccnc2)C2=C(CC(C)(C)CC2=O)N1 (stereo not given),?,-2%,-1%,27%[11.4 µM],-8%,6%
Nc1nc2c(c(=O)[nH]1)N(C=O)C(CNc1ccc(C(=O)N[C@@H](CCC(=O)O)C(=O)O)cc1)CN2 (stereo not given in full),nt,nt,11%[21 µM],nt,nt,nt
COCCn1c(N)c(C(=O)Nc2sc3c(c2C(=O)OC)CCCC3)c2nc3ccccc3nc21,0%,8%,-5%,17%[11.4 µM],-3%,5%
c1csc(CNc2ncncc2-c2ccoc2)c1,nt,5%,-3%,nt,-2%,nt
O=C(C1Cc2ccccc2CN1C(=O)c1ccccc1)N1CCN(c2ccccc2)CC1 (stereo not given),-1%,-10%,?,?,-9%,35µM*
O=C(OC(C(=O)O)C(OC(=O)c1ccccc1)C(=O)NCc1ccccc1)c1ccccc1 (stereo not given),7%,-8%,14%,9%,-3%,2%
